Measurements taken from the supplement of paper PMC10849652.
About 7,900 targets were measured; listed, in parts, are those with a hit and a random draw of the rest. About 0.6% of all pairs of compound and target were hits.

Tests used:
Experiment in all cases: log2 fold change, soluble protein after heating vs DMSO (PISA); higher = thermal stabilisation; K562 cells, 10 uM, 30 min; active = over 0.2 and 3.5 SD of the protein, either way, in both replicates (recomputed)
[1] = compound: CN1CCN(CCOc2cc(OC3CCOCC3)c3c(Nc4c(Cl)ccc5c4OCO5)ncnc3c2)CC1 [saracatinib]
Procedure, shortened: (§1)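 K562 cells at 2×10^6 cells/mL were treated with 10 μM compound for 30 min. Aliquots were heated for 3 min across 48°C-58°C, pooled, and extracted in PBS with 0.5% NP-40 at 4°C; soluble protein was the supernatant after 21,000xg for 90 min. Soluble protein was quantified by TMTpro 16plex LC-MS/MS with channel sums equalised, and reported as log2 fold change in thermal stability against DMSO controls, with values from duplicates.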

[2] = compound: CN1CCN(c2nc(C3=C(c4c[nH]c5ccccc45)C(=O)NC3=O)c3ccccc3n2)CC1 [sotrastaurin]
Procedure, shortened: as §1

[3] = compound: CN1CC[C@H](c2c(O)cc(O)c3c(=O)cc(-c4ccccc4Cl)oc23)[C@H](O)C1 [alvocidib]
Procedure, shortened: as §1

[4] = compound: CNC(=O)C1=CC=CC=C1NC2=NC(=NC=C2Cl)NC3=C(C=C(C=C3)N4CCOCC4)OC
Procedure, shortened: as §1

[5] = compound: CNC(=O)c1ccc(Nc2ncc(C(F)(F)F)c(NCc3nccnc3N(C)S(C)(=O)=O)n2)cc1 [defactinib]
Procedure, shortened: as §1

[6] = compound: CNCc1ccc(-c2[nH]c3cc(F)cc4c3c2CCNC4=O)cc1 [rucaparib]
Procedure, shortened: as §1

[7] = compound: CNc1nc(-c2ccc3c(N)n[nH]c3c2)cc(N2C[C@@H](C(=O)NC3CCCCC3)CC[C@H]2C)n1
Procedure, shortened: as §1

[8] = compound: COC(=O)N[C@@H](C)CNc1nccc(-c2cn(C(C)C)nc2-c2cc(Cl)cc(NS(C)(=O)=O)c2F)n1 [encorafenib]
Procedure, shortened: as §1

[9] = compound: COC(=O)[C@H](CCSC)NC(=O)C1=C(C=C(C=C1)NC[C@H](CS)N)C2=CC=CC=C2
Procedure, shortened: as §1

[10] = compound: COC1=CC=C(C=C1)CN2C=CC3=C2C=C(C=C3)C(=O)NO
Procedure, shortened: as §1

[11] = compound: CON(C)C(=O)N1N=C(c2cc(F)ccc2F)S[C@@]1(CCCN)c1ccccc1 [filanesib]
Procedure, shortened: as §1

[12] = compound: CO[C@H]1C[C@@H]2CC[C@@H](C)[C@@](O)(O2)C(=O)C(=O)N2CCCC[C@H]2C(=O)O[C@H]([C@H](C)C[C@@H]2CC[C@H](n3cnnn3)[C@H](OC)C2)CC(=O)[C@H](C)/C=C(\C)[C@@H](O)[C@@H](OC)C(=O)[C@H](C)C[C@H](C)/C=C/C=C/C=C/1C [zotarolimus]
Procedure, shortened: as §1

[13] = compound: COc1cc(C(=O)O)ccc1NC(=O)[C@@H]1N[C@@H](CC(C)(C)C)[C@](C#N)(c2ccc(Cl)cc2F)[C@H]1c1cccc(Cl)c1F [idasanutlin]
Procedure, shortened: as §1

[14] = compound: COc1cc(Nc2ncc3c(n2)-c2ccc(Cl)cc2C(c2c(F)cccc2OC)=NC3)ccc1C(=O)O [alisertib]
Procedure, shortened: as §1

[15] = compound: COc1cc2nc(-c3cc(F)ccc3O)nc(N[C@@H]3CNC[C@H]3C(C)(C)O)c2cc1OC
Procedure, shortened: as §1

[16] = compound: COc1cc2ncnc(Nc3ccc(F)c(Cl)c3)c2cc1OCCCN1CCOCC1 [gefitinib]
Procedure, shortened: as §1

[17] = compound: COc1cccc2cc(-c3nc([C@H]4CC[C@H](C(=O)O)CC4)n4ncnc(N)c34)[nH]c12
Procedure, shortened: as §1

[18] = compound: CS(=O)(=O)CCNCc1ccc(-c2ccc3ncnc(Nc4ccc(OCc5cccc(F)c5)c(Cl)c4)c3c2)o1 [lapatinib]
Procedure, shortened: as §1

[19] = compound: CS(=O)(=O)N1CCN(Cc2cc3nc(-c4cccc5[nH]ncc45)nc(N4CCOCC4)c3s2)CC1 [pictilisib]
Procedure, shortened: as §1

[20] = compound: CN1CCc2c(c3ccccc3n2Cc2ccc(C(=O)NO)cc2)C1 [Tubastatin A]
Procedure, shortened: as §1

Measured: log2 fold change

APAF1 (UniProt O14727)
inactive: [1] -0.088 | [2] 0 | [3] -0.026 | [4] 0.109 | [5] 0.082 | [6] 0.103 | [7] 0.032 | [8] 0.158 | [9] 0.05 | [10] -0.023 | [11] -0.066 | [12] -0.03 | [13] -0.068 | [14] 0.08 | [15] 0.279 | [16] -0.163 | [17] 0.09 | [18] 0.369 | [19] -0.04

BRAF (UniProt P15056)
Chain of UniProt P15056 (P15056 whole entry, looked up): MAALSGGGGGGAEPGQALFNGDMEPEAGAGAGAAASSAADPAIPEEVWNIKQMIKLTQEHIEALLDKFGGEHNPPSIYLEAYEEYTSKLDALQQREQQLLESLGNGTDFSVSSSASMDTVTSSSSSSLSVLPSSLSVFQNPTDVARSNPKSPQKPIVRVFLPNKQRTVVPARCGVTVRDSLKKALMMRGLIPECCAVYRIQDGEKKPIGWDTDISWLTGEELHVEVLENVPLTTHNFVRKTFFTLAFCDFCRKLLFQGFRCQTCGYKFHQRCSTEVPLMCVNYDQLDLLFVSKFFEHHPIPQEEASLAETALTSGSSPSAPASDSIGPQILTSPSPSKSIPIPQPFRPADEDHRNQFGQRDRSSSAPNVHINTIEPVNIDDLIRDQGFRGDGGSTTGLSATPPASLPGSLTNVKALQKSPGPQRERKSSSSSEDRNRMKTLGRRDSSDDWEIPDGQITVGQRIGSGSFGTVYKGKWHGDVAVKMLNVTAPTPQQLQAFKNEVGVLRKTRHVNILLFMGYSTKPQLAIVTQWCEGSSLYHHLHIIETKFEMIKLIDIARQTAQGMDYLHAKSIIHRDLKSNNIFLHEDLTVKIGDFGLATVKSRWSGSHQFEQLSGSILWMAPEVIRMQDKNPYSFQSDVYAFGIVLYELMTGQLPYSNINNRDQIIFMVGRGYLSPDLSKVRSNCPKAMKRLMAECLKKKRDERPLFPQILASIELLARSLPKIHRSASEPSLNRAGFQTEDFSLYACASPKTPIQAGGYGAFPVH
inactive: [1] 0.029 | [2] -0.069 | [3] -0.059 | [20] 0.007 | [4] -0.02 | [5] -0.058 | [6] 0.013 | [7] -0.059 | [8] 0.014 | [9] -0.037 | [10] -0.031 | [11] -0.05 | [12] -0.004 | [13] -0.047 | [14] 0.007 | [15] -0.076 | [16] 0.012 | [17] 0.015 | [19] -0.061

ADAMTS5 (UniProt Q9UNA0)
Chain of UniProt Q9UNA0 (Q9UNA0 whole entry, looked up): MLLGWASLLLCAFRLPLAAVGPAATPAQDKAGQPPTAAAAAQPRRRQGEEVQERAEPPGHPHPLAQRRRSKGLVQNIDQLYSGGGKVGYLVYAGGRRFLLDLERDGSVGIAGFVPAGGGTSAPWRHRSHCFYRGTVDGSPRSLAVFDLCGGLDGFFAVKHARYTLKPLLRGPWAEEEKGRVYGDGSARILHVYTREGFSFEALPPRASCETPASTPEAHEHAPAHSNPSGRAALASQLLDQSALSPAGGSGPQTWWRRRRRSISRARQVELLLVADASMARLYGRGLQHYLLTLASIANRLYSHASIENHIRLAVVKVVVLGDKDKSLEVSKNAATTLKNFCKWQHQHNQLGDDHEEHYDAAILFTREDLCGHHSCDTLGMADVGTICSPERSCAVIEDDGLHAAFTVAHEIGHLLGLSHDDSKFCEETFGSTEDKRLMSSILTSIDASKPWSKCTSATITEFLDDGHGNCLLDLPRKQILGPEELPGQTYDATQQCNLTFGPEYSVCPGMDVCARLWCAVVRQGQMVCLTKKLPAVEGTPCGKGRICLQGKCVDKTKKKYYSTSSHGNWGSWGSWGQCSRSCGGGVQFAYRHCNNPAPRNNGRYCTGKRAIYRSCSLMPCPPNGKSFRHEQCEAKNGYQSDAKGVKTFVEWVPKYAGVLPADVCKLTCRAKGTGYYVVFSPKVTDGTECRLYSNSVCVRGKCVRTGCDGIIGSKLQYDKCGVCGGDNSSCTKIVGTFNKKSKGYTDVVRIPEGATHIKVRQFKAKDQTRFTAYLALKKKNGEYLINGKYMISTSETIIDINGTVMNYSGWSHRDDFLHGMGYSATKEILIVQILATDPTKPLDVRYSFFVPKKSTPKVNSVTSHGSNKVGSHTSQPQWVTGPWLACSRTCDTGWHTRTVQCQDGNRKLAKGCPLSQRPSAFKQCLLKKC
inactive: [1] -0.107 | [2] -0.004 | [3] 0.007 | [20] 0.222 | [4] -0.13 | [5] -0.021 | [6] -0.04 | [7] -0.048 | [8] -0.136 | [9] 0.028 | [10] 0.295 | [11] -0.051 | [12] -0.063 | [13] -0.06 | [14] 0.019 | [16] 0.012 | [17] 0.092 | [19] 0.198

ADAM15 (UniProt Q13444)
inactive: [1] -0.241 | [2] -0.034 | [3] -0.091 | [20] 0.065 | [4] -0.211 | [5] -0.04 | [7] 0.073 | [9] 0.056 | [10] -0.159 | [11] 0.065 | [12] -0.206 | [13] -0.083 | [15] 0.078 | [16] -0.029 | [18] 0 | [19] -0.045

ARF4 (UniProt P18085)
inactive: [1] 0.052 | [2] 0.028 | [3] -0.005 | [20] 0.011 | [4] 0.028 | [5] -0.005 | [6] -0.051 | [7] -0.004 | [8] 0 | [9] -0.032 | [10] 0.007 | [11] -0.061 | [12] 0.006 | [13] -0.153 | [14] -0.023 | [15] 0.17 | [16] -0.005 | [17] 0.019 | [18] 0.037 | [19] 0.035

ARHGAP4 isoform 2 (UniProt P98171)
Chain of UniProt P98171 (P98171 whole entry, looked up): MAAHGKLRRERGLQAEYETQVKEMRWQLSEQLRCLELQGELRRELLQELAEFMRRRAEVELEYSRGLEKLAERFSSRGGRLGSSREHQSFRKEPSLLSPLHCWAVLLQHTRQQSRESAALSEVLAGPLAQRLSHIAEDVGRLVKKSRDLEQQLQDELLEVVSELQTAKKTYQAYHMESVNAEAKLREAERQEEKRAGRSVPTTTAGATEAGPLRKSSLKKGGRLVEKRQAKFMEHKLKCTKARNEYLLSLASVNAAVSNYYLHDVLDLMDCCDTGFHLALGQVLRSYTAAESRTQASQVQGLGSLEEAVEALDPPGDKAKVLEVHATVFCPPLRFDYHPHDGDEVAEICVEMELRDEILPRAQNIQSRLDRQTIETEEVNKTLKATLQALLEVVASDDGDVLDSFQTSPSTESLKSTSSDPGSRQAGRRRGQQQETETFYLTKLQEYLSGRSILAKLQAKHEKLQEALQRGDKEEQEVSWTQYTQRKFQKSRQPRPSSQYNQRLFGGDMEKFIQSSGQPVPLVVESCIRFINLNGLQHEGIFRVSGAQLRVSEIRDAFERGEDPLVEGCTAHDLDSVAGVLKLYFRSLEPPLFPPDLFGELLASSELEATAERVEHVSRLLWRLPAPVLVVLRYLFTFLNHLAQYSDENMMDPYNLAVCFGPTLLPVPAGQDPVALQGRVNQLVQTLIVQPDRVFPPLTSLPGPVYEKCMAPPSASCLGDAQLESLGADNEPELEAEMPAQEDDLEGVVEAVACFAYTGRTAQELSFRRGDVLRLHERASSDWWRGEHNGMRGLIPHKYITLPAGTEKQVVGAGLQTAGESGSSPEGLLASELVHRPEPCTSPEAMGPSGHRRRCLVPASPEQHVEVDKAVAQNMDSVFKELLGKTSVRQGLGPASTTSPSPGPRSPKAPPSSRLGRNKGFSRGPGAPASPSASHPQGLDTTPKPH
inactive: [1] -0.094 | [2] 0.115 | [3] 0.089 | [20] -0.172 | [4] -0.096 | [5] 0.22 | [6] -0.062 | [7] -0.139 | [8] 0.047 | [9] 0.097 | [11] 0.027 | [12] -0.012 | [13] 0.104 | [14] 0.166 | [15] 0.067 | [16] -0.211 | [17] 0.028 | [18] 0.051

BRIP1 (UniProt Q9BX63)
Chain of UniProt Q9BX63 (Q9BX63 whole entry, looked up): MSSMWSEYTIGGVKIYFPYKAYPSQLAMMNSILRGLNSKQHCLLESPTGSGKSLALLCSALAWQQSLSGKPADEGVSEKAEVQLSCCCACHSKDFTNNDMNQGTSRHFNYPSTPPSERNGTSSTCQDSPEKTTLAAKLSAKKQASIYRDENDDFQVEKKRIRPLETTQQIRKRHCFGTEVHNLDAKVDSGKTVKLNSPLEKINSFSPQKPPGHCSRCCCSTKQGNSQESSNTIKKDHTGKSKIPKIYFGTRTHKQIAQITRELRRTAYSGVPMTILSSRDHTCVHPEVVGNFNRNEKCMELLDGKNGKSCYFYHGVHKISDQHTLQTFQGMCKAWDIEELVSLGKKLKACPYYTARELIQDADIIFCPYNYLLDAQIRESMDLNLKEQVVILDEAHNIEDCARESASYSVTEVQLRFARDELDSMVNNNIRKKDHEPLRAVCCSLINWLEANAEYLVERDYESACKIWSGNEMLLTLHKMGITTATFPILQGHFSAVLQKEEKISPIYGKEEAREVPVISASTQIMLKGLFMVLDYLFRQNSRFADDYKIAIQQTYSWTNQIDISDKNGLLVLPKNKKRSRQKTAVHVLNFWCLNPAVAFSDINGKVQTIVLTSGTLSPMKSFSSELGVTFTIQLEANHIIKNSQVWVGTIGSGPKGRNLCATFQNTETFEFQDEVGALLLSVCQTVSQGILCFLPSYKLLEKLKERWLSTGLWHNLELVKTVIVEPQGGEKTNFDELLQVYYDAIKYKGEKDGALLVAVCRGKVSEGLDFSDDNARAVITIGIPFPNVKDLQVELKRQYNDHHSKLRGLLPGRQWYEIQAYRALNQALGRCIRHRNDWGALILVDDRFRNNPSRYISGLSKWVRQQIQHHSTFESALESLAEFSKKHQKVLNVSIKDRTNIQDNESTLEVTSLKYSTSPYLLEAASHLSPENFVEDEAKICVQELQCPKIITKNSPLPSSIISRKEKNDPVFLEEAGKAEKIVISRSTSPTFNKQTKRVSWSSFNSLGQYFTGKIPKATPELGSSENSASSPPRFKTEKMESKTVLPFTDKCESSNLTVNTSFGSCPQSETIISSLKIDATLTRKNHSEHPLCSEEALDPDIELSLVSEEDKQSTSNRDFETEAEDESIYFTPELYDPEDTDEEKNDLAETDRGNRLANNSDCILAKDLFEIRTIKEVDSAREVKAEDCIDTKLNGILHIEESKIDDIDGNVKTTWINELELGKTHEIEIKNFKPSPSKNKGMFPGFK
inactive: [1] -0.034 | [2] -0.016 | [3] -0.067 | [20] -0.089 | [4] 0.001 | [5] 0.083 | [6] -0.068 | [7] -0.088 | [8] -0.003 | [9] 0.018 | [10] 0.072 | [11] 0.098 | [12] 0.061 | [13] -0.14 | [15] 0.126 | [16] 0.047 | [18] 0.003 | [19] 0.067

BRD4 (UniProt O60885)
inactive: [1] 0.047 | [2] -0.149 | [3] -0.044 | [20] -0.156 | [4] 0.065 | [5] -0.051 | [6] -0.073 | [7] 0.204 | [8] 0.01 | [9] -0.002 | [11] -0.068 | [12] -0.253 | [13] -0.001 | [14] -0.064 | [15] 0.078 | [16] 0.152 | [17] -0.003 | [18] -0.039 | [19] 0.161

AUNIP isoform 2 (UniProt Q9H7T9)
inactive: [1] -0.007 | [2] -0.085 | [3] 0.053 | [20] 0.278 | [4] 0.189 | [5] 0.043 | [7] -0.086 | [9] 0.342 | [11] 0.125 | [12] -0.044 | [13] 0.142 | [15] -0.229 | [18] 0.099

ASNS (UniProt P08243)
inactive: [1] 0.041 | [2] 0.016 | [3] -0.013 | [20] -0.002 | [4] -0.036 | [5] -0.018 | [6] -0.017 | [7] -0.015 | [8] -0.009 | [9] -0.001 | [10] 0.027 | [11] -0.073 | [12] -0.002 | [13] -0.021 | [14] -0.027 | [15] 0.02 | [16] -0.032 | [17] 0.034 | [18] -0.017 | [19] 0.019

ADD1 isoform 4 (UniProt P35611)
inactive: [3] 0.087 | [10] -0.054 | [12] -0.065 | [19] -0.068

ALG14 (UniProt Q96F25)
inactive: [1] 0.049 | [3] -0.14 | [20] -0.027 | [4] -0.001 | [5] 0.091 | [6] -0.173 | [7] -0.022 | [8] 0.028 | [9] -0.002 | [10] -0.2 | [12] -0.109 | [13] -0.091 | [14] 0.112 | [15] -0.19 | [16] 0.074 | [17] 0.077 | [18] 0.168 | [19] -0.467

ABHD11 (UniProt Q8NFV4)
Chain of UniProt Q8NFV4 (Q8NFV4 whole entry, looked up): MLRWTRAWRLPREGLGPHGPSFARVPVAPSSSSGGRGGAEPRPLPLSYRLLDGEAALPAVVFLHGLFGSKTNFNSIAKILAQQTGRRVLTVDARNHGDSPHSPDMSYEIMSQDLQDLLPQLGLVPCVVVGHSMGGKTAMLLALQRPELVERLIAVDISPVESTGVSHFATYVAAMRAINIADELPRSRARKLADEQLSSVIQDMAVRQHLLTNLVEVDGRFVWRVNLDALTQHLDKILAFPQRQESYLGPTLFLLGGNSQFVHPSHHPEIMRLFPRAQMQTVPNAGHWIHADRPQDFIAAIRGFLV
inactive: [1] -0.022 | [3] -0.066 | [20] 0.096 | [4] 0.05 | [5] -0.114 | [6] 0.02 | [7] -0.102 | [8] 0.004 | [9] -0.095 | [10] -0.076 | [12] 0.049 | [13] -0.058 | [14] -0.002 | [15] 0.061 | [16] -0.013 | [17] 0.076 | [18] -0.037 | [19] 0.024

BAIAP2 isoform 4 (UniProt Q9UQB8)
inactive: [2] 0.147 | [3] -0.034 | [20] 0.288 | [11] 0.302 | [12] -0.184

BRMS1 (UniProt Q9HCU9)
inactive: [1] -0.185 | [20] 0.001 | [6] -0.017 | [7] 0.007 | [8] 0.106 | [13] 0.066 | [14] -0.074 | [17] 0.007 | [19] 0.042

ATXN3 isoform 1 (UniProt P54252)
inactive: [3] -0.109 | [20] 0.138 | [4] -0.03 | [5] -0.119 | [6] -0.015 | [8] 0.085 | [9] 0.018 | [10] 0.023 | [12] -0.051 | [13] -0.114 | [14] -0.004 | [15] 0.106 | [16] -0.192 | [17] 0.297 | [18] -0.031 | [19] -0.036

AZI2 (UniProt Q9H6S1)
inactive: [2] -0.046 | [20] -0.078 | [5] 0.018 | [6] -0.12 | [8] 0.012 | [9] -0.093 | [11] 0.006 | [16] 0.227
active: [4] 0.453

ACOX3 (UniProt O15254)
active: [20] -0.465
inactive: [2] -0.039 | [3] -0.097 | [4] -0.034 | [5] -0.063 | [6] -0.313 | [8] -0.036 | [9] 0.046 | [10] 0.138 | [11] 0.042 | [12] -0.037 | [13] 0.074 | [14] 0.555 | [15] -0.106 | [16] 0.116 | [17] 0.144 | [18] 0.41

BRAF, A0A2R8Y8E0
inactive: [20] -0.084 | [4] 0.143 | [10] -0.008 | [13] 0.221 | [14] -0.054 | [16] -0.027 | [17] -0.326

ADD2 isoform 9 (UniProt P35612)
Chain of UniProt P35612 (P35612 whole entry, looked up): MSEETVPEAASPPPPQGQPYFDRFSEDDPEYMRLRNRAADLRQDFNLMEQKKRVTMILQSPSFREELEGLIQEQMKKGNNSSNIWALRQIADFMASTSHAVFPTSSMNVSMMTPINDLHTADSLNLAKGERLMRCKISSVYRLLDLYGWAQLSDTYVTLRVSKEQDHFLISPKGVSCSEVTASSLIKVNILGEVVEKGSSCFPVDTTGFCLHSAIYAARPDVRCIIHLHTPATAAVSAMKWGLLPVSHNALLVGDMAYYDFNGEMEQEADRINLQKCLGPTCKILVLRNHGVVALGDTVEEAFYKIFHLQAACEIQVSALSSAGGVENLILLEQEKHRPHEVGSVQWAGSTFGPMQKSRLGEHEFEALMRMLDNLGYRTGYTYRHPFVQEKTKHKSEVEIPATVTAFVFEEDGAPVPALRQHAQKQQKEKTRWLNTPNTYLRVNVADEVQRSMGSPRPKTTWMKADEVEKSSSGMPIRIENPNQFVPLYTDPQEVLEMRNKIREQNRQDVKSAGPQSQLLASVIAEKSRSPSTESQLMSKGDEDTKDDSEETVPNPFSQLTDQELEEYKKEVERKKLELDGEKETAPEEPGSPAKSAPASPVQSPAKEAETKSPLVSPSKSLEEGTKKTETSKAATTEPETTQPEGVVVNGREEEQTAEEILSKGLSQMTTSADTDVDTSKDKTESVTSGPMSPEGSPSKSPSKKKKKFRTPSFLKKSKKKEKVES
inactive: [2] -0.122 | [11] 0.043 | [14] -0.072 | [15] -0.053 | [17] 0.282 | [18] 0.04

ARMC8 isoform 6 (UniProt Q8IUR7)
inactive: [4] -0.088 | [5] -0.114 | [9] 0.108 | [13] 0.072 | [16] 0.072
